Among all 360,000 compounds or so, about 3,600 (1%) were called active.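 The calls were made as follows: active = compounds whose plate-normalised and pattern-corrected inhibition of the luciferase reporter signal at the single screening dose is 50% or more; inactive = the rest.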 Many of the other results were omitted from the sample, so actives are more common in it than they were.
Assay: TROY pathway blockers in reporter cells – Q293 LMP1-TROYcd cells, NF-kB luciferase, uHTS, primary screen (AID 1347056)
Details: 4 h, at 10 µM, active compounds read high

Compound | inhibition
COc1ccc(/C=C/c2noc(-c3ccccc3OC(C)=O)n2)cc1 | 48.6% (inactive)
COc1ccc(CCNC(=O)c2ccccc2-c2ccccc2C(=O)O)cc1OC | -8% (inactive)
CCC(C)NC(=O)CN(C1CCCCC1)S(C)(=O)=O (configuration not stated) | -2.32% (inactive)
CCn1c(C(C)NC(=O)c2ccc(C)cc2)n[nH]c1=S (configuration not stated) | 21.8% (inactive)
O=C(CNC(=O)OCc1ccccc1)Oc1cc2oc(=O)cc(-c3ccccc3)c2cc1Cl | 50.4% (active)
CN(CCc1ccccn1)C(=O)c1ccc(OC2CCN(CCc3ccccc3)CC2)cc1 | -24% (inactive)
CCN(CCCNC(=O)c1ccc2c(c1)NC(=O)CN2C)c1cccc(C)c1 | 71.7% (active)
COc1cccc(-c2cc(NC(C)=O)c3ncc(-c4cccc(C(C)=O)c4)n3c2)c1 | 12.8% (inactive)
N#CC1=C(N)Oc2cc(N)ccc2C1c1ccccc1 (configuration not stated) | 13.9% (inactive)
Cc1nc(Nc2ccc3c(c2)OCCO3)c2nnn(Cc3ccccc3Cl)c2n1 | 82.3% (active)
CC(Oc1ccccc1)C(=O)Nc1oc(-c2ccco2)c(-c2ccco2)c1C#N (configuration not stated) | 14.3% (inactive)
Cc1cccc(-n2ncc(Cl)c(Cl)c2=O)c1 | 72.5% (active)
Clc1ccc(-c2cccc3nccn23)cc1 | -13.8% (inactive)
CC1CN(C2CCCCC2)c2nc3c(c(=O)n(C)c(=O)n3C)n2C1 (configuration not stated) | -2.69% (inactive)
C/C(=N\NS(=O)(=O)c1ccc(Cl)cc1)c1ccc(NC(=O)c2ccco2)cc1 | -42.5% (inactive)
CCC1(C)NC(=O)N(CC(=O)N2CCN(c3cccc(Cl)c3)CC2)C1=O (configuration not stated) | -0.65% (inactive)
Cn1cc(CNC(=O)c2ccc(OC3CCN(Cc4ccccn4)CC3)cc2)cn1 | -10.1% (inactive)
OC[C@@H]1CN(Cc2ccc(-c3ccccc3)cc2)C[C@H](n2cnc3c(NC4CCCC4)ncnc32)O1 | 52.3% (active)
Cc1cc(OCc2ccc(C(=O)Nc3ccc(C(=O)O)cc3)o2)ccc1Cl | -33.7% (inactive)
O=C(CSc1nc(Nc2ccccc2)nc(N2CCOCC2)n1)Nc1cc(Cl)ccc1O | 64.7% (active)
COc1ccc([N+](=O)[O-])cc1NC(=O)c1ccc(N(Cc2ccccc2C)S(C)(=O)=O)cc1 | 13.5% (inactive)
Cc1ccc(-c2nc3ccc(Br)cn3c2Cc2ccccc2C(F)(F)F)cc1 | -33.5% (inactive)
Cc1ccc(CNCc2ccc3c(c2)OCO3)c(C)c1 | -5.84% (inactive)

Compound | inhibition
O=C(CSC(=S)N1CCOCC1)c1ccccc1 | 50.2% (active)
O=C(Cc1ccccc1)Nc1ccc(NC(=O)c2cccnc2)cc1 | 17.2% (inactive)
COc1ccc(-n2nnnc2-c2nc3ccccc3s2)cc1 | 73% (active)
CCCCCCN1CCN(C2CN(Cc3cn(Cc4ccc(F)cc4)nn3)S(=O)(=O)C2)CC1 (configuration not stated) | 0.62% (inactive)
Cc1cc(N)n(-c2ccc(S(=O)(=O)N3CCCC3)cc2[N+](=O)[O-])n1 | 1.51% (inactive)
CC(C)=CCCC1(C)C=Cc2c(ccc3c2[nH]c2cc(O)c(C)cc23)O1 (configuration not stated) | 56.8% (active)
CC(C)c1ccccc1OCC(O)CN(CC(O)COc1cccc2ccccc12)C(C)C (configuration not stated) | 65.6% (active)
CCC(C)(C)NC(=O)CN(Cc1cccs1)C(=O)CNS(=O)(=O)c1ccc(F)cc1 | -7.55% (inactive)
O=C(NC1CC1)c1ccc(-c2ccccc2)cc1 | -40.9% (inactive)
Cc1ccnc(NC(=O)C(C)N2C(=O)c3ccccc3C2=O)c1 (configuration not stated) | -1.82% (inactive)
Cc1noc(C)c1C(=O)NC(C)c1ccc2c(c1)OCO2 (configuration not stated) | 1.6% (inactive)
COc1ccc2c(c1)C(SCC(=O)NCc1ccccc1)CC(C)(C)O2 (configuration not stated) | -9.24% (inactive)
Cc1cccc(NC(=O)c2nc(S(=O)(=O)Cc3ccccc3)ncc2Cl)c1 | 77.9% (active)
COc1cccc2[nH]c(C(=O)NCCc3ccccc3)cc12 | -24.7% (inactive)
FC(F)(F)Oc1ccccc1C(c1nnnn1C1CCCCC1)N1CCN(C/C=C/c2ccccc2)CC1 (configuration not stated) | 5.81% (inactive)
C/C(CC(=O)NC(C)c1ccccc1)=N\NC(N)=S (configuration not stated) | 0.63% (inactive)
COC(=O)c1sccc1NS(=O)(=O)c1ccc(F)cc1F | 10.6% (inactive)
CC(=O)Nc1ccc(NC(=O)CSC2=NS(=O)(=O)c3ccccc3N2)cc1 | -4.58% (inactive)
CCN1CCN(C(=O)C2(NC(=O)Nc3cccc(F)c3)CCCCC2)CC1 | 7.69% (inactive)
Cc1cc(Cl)c(S(=O)(=O)N(C)C)cc1OCC(N)=O | 0.31% (inactive)
COc1ccc(/C(C)=N/N2CCOCC2)c(O)c1 | 6.68% (inactive)
CCOC(=O)Cc1c(C)nc2c(C#N)c(C)nn2c1C | 10.1% (inactive)
CCOc1ccc2c(c1)c(=O)c(S(=O)(=O)c1ccc(C)cc1)cn2CC | 0.7% (inactive)

Compound | inhibition
CC1(C(=O)O)CCCN(C(=O)/C=C/c2ccccc2)C1 (configuration not stated) | -7.33% (inactive)
Cn1c(-c2ccc(C(F)(F)F)cc2)cc2onc(-c3ccccc3)c2c1=O | 69.6% (active)
Cc1cc(=O)c2ccc(NC(=O)c3ccccc3)cc2[nH]1 | -14.4% (inactive)
COc1ccc(N(CC(=O)NCc2ccc(F)cc2)C(=O)CCC(=O)Nc2nccs2)cc1 | -6.88% (inactive)
CCOc1ccc(/C(O)=C2\C(=O)C(=O)N(c3ccc(OC)cc3)C2c2ccccc2[N+](=O)[O-])cc1 (configuration not stated) | 54.8% (active)
Cc1ccc(S(=O)(=O)N2CCC(C(=O)N[C@@H](C)C(=O)NCc3ccco3)CC2)cc1 | 13.7% (inactive)
Cc1cccc(N2CCN(C(c3ccccc3)c3nnnn3CC3CCCO3)CC2)c1C (configuration not stated) | -7.74% (inactive)
COc1cccc(OCC(=O)NCCS(=O)(=O)N2CCN(c3ccccc3)CC2)c1 | 17.7% (inactive)
COc1ccc2nc(-c3ccccn3)ccc2c1 | 6.94% (inactive)
CC(=O)Nc1sc2c(c1C(c1cccc(F)c1)N1CCN(CCO)CC1)CCCC2 (configuration not stated) | -6.54% (inactive)
COc1cccc(-c2cc3nc4c(c(N5CCC6(CC5)OCCO6)n3n2)CCCC4)c1 | 7.88% (inactive)
Cc1nnc(SC(C(=O)c2ccccc2)c2ccccc2)[nH]c1=O (configuration not stated) | 14.7% (inactive)
COc1ccc(NC(=O)C2C3CCC(O3)C2C(=O)O)cc1OC (configuration not stated) | 8.24% (inactive)
Cc1ncc(CO)c(/C=N/NC(=O)c2cccc(S(=O)(=O)N3CCCC3)c2)c1O | 32.4% (inactive)
O=C(Nc1ccccc1F)c1ccc(Cn2cc(Br)cn2)cc1 | -34.2% (inactive)
C/C(CC(=O)N1CCN(C=O)CC1)=N\NC(=O)c1ccc(Br)cc1 | -8.44% (inactive)
COC(=O)Cc1cc(=O)oc2c(C)c(O)ccc12 | 11.1% (inactive)
C#CCNC(=O)[C@H](Cc1ccc(C(=O)c2ccccc2)cc1)NC(=O)OC(C)(C)C | 5.88% (inactive)
N/C(=N\OC(=O)Cc1ccc([N+](=O)[O-])cc1)c1ccccn1 | 71.7% (active)
COc1ccc(/C=C2/SC(=O)N(CCCCCC(=O)Nc3ccccc3C(=O)O)C2=S)cc1 | 62.8% (active)
CCN1CCN(CCNC(=O)c2ccc(/C=C3/Sc4ccccc4N(Cc4cccc(C)c4)C3=O)cc2)CC1 | 50.6% (active)
CN1CCN(CCCNC(=O)c2ccc(/C=C3\Oc4ccccc4N(Cc4ccc(Cl)cc4)C3=O)cc2)CC1 | 80.6% (active)
O=C(N=C1SC2CS(=O)(=O)CC2N1Cc1ccccc1)c1ccccc1 (configuration not stated) | -0.57% (inactive)

Compound | inhibition
CCCS(=O)(=O)N1CCC(C(=O)NCCc2ccc(OC)c(OC)c2)CC1 | 0.11% (inactive)
COc1ccc(C(=O)Nc2c(N)nc(SCC(=O)Nc3ccc(C(C)=O)cc3)[nH]c2=O)cc1 | -11% (inactive)
O=C(O)c1ccc2c(=O)n3c(nc2c1)/C(=C/c1ccc(OC(F)F)cc1OC(F)F)CC3 | 1.62% (inactive)
COc1ccc(N(CC(=O)Nc2cc(OC)cc(OC)c2)S(=O)(=O)c2c(C)n[nH]c2C)cc1 | -9.7% (inactive)
Cc1cc(C)cc(NC(=S)NCCc2c[nH]c3ccccc23)c1 | 1.03% (inactive)
Cc1ccc(S(=O)(=O)N(C)CC(=O)OCC(=O)Nc2ccccc2)cc1 | -10.3% (inactive)
O=C(CN1C(=O)/C(=C\c2ccccc2F)SC1=S)Nc1nc2ccccc2s1 | 68.3% (active)
CC(=O)Nc1cccc(C(=O)OCC(=O)c2ccc3c(c2)OCO3)c1 | 64.7% (active)
Cc1ccc(NC(=O)C2CCCN(S(=O)(=O)c3c(C)noc3C)C2)c(C)c1 (configuration not stated) | -7.46% (inactive)
C=CCc1c(C)nc2cc(-c3ccccc3)[nH]n2c1=O | -9.98% (inactive)
Cc1ccc(NNC(=O)C2CCC2)cc1C | -8.76% (inactive)
C[N+](C)(C)CCNC(=O)c1c[nH]c2ccccc12 | -5.29% (inactive)
O=C(Nc1ccc(Br)c2cccnc12)c1ccc(Cn2cc([N+](=O)[O-])cn2)o1 | -32.5% (inactive)
Oc1c(Cl)cc(Cl)c(Cl)c1Cc1c(O)c(Cl)cc(Cl)c1Cl | 80.3% (active)
Cc1ccc(CCN2CC(C(=O)O)CC2=O)cc1 (configuration not stated) | -21.4% (inactive)
CC1CC(C)CN(CCOc2cccc3ccccc23)C1 (configuration not stated) | 6.96% (inactive)
COc1ccccc1NC(=S)N1CCN(C(c2ccccc2)c2ccccc2)CC1 | 16.1% (inactive)
Cc1ccc(SCC(=O)Nc2ccc3c(c2)OCCO3)cc1 | -62.5% (inactive)
CCCNC(=O)c1ccccc1NC(=O)CSCc1ccc(OC)cc1 | -1.25% (inactive)
Cc1nc(Nc2ccccc2F)c2nnn(Cc3ccccc3Cl)c2n1 | -1.4% (inactive)
OCCNc1nc(Nc2ccc(Cl)c(Cl)c2)nc2ccccc12 | 68.4% (active)
CC1(C)C/C(=C(/C#N)C(N)=O)CCO1 | -13.2% (inactive)
O=C(CNC(=O)C(c1ccccc1)c1ccccc1)N/N=C\c1ccc2c(c1)OCO2 | -30.7% (inactive)
